The text below walks through data of ChEMBL document CHEMBL3988442, “University of Dundee, Small-Polar-MMV Screening Library” (2021).

For some of these results: Potency and affinity values are given separately.

What all share (set-up): scale not given: direction of the effect not stated beside the values
For assay [1], the target named is Protein translocase subunit SecA (Escherichia coli (strain K12)) (UniProt P10408). Kind of assay: Assay to Identify E. coli SecA ATPase Inhibitors. The class given is functional. The following applies: 30 µM.
Assay [2] has as its target T1, Ubiquitin-activating enzyme e1, putative (Leishmania donovani (strain BPK282A1)) (UniProt E9BSI1).
T1 sequence (whole entry): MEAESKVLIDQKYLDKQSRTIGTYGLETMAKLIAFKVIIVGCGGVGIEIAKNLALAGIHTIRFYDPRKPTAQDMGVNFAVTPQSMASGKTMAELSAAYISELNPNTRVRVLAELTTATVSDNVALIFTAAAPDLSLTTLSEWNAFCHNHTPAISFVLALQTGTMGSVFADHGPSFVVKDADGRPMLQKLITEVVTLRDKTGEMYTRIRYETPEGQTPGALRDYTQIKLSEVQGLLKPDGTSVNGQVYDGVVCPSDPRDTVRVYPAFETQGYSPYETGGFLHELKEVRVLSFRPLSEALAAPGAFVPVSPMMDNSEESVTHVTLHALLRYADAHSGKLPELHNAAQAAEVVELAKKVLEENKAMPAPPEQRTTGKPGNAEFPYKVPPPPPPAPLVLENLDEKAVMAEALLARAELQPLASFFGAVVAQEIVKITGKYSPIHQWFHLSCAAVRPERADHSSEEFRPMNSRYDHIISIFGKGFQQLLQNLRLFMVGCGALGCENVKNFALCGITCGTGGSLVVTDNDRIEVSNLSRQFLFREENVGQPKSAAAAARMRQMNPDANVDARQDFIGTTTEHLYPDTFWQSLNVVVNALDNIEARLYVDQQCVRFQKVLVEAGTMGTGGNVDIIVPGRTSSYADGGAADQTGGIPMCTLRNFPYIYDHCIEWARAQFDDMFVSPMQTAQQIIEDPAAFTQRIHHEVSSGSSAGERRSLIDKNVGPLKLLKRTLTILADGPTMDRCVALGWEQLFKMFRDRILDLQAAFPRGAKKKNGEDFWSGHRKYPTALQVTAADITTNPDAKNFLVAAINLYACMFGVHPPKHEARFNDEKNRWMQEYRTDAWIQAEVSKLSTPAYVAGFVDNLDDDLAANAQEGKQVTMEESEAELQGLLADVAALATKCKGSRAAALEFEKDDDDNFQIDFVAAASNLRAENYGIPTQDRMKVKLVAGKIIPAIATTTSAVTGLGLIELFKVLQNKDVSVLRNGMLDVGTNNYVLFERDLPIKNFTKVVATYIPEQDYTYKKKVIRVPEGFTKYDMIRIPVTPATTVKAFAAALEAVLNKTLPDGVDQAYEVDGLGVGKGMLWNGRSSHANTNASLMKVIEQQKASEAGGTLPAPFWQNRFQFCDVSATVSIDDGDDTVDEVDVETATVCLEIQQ
The assay can be described thus: Leishmania donovani Ubiquitin Activating Enzyme (LdE1). The following applies: 30 µM. Type of assay: functional.

Assay [3] deals with AMP-activated protein kinase, AMPK (Homo sapiens) (UniProt P54646+O43741+P54619+Q9UGJ0+Q9Y478+Q13131+Q9UGI9). The assay can be described thus: AMP-dependent Kinase enzyme assay. An in vitro enzyme assay that detects ADP turnover that is directly proportional to AMPK activity. This uses naive AMPK that is activated during the assay with MK-8722. The class given is functional. The following applies: 30 µM.

In assay [4] the target is Sialic acid-binding Ig-like lectin 9 (Homo sapiens) (UniProt Q9Y336). Kind of assay: Hs-Siglec9 ALPHAscreen SOP 20170721. The following applies: 10 µM.
The test system of assay [5] is Trypanosoma cruzi. Kind of assay: Trypanosoma cruzi phosphomannomutase and mannose-1-phosphate guanylyltransferase assay. Type of assay: functional. The following applies: 10 µM.
The target of assay [6] is T2, Arginase-2, mitochondrial (Homo sapiens) (UniProt P78540).
T2 sequence (whole entry): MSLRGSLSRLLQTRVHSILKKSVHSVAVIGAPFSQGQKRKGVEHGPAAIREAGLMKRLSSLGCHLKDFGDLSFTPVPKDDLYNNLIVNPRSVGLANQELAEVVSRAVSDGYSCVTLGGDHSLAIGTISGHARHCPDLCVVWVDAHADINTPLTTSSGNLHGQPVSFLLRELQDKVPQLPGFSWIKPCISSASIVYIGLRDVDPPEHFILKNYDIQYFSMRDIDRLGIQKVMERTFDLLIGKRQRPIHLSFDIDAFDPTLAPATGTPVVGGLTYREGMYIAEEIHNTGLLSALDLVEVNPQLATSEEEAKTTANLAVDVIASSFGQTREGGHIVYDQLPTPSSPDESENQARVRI
The assay can be described thus: in vitro enzyme assay to detect the production of urea directly proportional to the activity of Arginase II. Also: in the data most compounds retested in dose-response had high values. The following applies: 33.3 µM. Type of assay: functional.

In assay [7] the target is T3, Proteasome subunit beta (Trypanosoma cruzi) (UniProt O96673).
T3 sequence (whole entry): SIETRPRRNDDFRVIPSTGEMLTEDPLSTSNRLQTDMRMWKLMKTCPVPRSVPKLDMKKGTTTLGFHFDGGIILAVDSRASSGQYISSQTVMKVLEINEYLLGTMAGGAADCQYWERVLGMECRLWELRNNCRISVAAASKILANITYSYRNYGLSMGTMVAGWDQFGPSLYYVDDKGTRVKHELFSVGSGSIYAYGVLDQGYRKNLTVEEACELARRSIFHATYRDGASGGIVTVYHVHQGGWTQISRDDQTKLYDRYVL
Kind of assay: Trypanosoma cruzi proteasome chymotrypsin-like activity (TcProtChymo) assay. Also: in the data most compounds retested in dose-response had high values. Type of assay: functional. The following applies: 9.37 µM.

The species entered for assay [8] is Homo sapiens. The assay can be described thus: To identify inhibition of the IFN signalling (Jak-Stat) pathway via expression of an eGFP reporter gene under the control of an IFN-stimulated response element (ISRE) containing MxA promoter. Type of assay: functional. The following applies: 30 µM.
Assay [9] deals with T4, Tyrosyl-tRNA synthetase, putative (Trypanosoma cruzi (strain CL Brener)) (UniProt Q4DSP6).
T4 sequence (whole entry): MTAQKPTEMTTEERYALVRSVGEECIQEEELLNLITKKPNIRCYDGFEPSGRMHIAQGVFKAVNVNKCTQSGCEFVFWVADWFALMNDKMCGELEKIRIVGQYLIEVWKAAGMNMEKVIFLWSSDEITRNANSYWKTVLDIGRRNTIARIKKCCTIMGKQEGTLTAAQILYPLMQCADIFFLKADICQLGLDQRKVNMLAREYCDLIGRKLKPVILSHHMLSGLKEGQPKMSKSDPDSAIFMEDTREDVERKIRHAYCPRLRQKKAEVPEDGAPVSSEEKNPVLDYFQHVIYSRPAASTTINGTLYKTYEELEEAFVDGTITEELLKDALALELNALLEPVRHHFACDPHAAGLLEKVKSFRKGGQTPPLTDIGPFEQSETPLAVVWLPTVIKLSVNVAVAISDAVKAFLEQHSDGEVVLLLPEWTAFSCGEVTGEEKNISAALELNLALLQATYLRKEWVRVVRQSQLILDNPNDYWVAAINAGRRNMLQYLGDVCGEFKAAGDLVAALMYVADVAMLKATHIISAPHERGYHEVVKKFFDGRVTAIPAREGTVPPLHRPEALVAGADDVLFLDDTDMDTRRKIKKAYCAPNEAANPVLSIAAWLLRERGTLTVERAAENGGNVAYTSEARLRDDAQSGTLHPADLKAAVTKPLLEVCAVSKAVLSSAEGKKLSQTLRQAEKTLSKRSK
Kind of assay: Trypanosoma cruzi tyrosyl tRNA synthetase (TcYRS) _High Tyrosine SOP. Also: in the data most compounds retested in dose-response had high values. The class given is functional. The following applies: 30 µM.

Assay [10] addresses T4, Tyrosyl-tRNA synthetase, putative (Trypanosoma cruzi (strain CL Brener)). The assay can be described thus: Trypanosoma cruzi tyrosyl tRNA synthetase (TcYRS) SOP. Type of assay: functional. The following applies: 30 µM.
For assay [11], the target named is Chromo domain-containing protein 1 (Saccharomyces cerevisiae (strain ATCC 204508 / S288c) (Baker's yeast)) (UniProt P32657). Kind of assay: ScCHD-1 Enzyme Inhibition Assay. Also: in the data most compounds retested in dose-response had high values. The class given is functional. The following applies: 30 µM.
Chain of Chromo domain-containing protein 1 (Saccharomyces cerevisiae (strain ATCC 204508 / S288c) (Baker's yeast)) (P32657 whole entry, the tested form may be a part): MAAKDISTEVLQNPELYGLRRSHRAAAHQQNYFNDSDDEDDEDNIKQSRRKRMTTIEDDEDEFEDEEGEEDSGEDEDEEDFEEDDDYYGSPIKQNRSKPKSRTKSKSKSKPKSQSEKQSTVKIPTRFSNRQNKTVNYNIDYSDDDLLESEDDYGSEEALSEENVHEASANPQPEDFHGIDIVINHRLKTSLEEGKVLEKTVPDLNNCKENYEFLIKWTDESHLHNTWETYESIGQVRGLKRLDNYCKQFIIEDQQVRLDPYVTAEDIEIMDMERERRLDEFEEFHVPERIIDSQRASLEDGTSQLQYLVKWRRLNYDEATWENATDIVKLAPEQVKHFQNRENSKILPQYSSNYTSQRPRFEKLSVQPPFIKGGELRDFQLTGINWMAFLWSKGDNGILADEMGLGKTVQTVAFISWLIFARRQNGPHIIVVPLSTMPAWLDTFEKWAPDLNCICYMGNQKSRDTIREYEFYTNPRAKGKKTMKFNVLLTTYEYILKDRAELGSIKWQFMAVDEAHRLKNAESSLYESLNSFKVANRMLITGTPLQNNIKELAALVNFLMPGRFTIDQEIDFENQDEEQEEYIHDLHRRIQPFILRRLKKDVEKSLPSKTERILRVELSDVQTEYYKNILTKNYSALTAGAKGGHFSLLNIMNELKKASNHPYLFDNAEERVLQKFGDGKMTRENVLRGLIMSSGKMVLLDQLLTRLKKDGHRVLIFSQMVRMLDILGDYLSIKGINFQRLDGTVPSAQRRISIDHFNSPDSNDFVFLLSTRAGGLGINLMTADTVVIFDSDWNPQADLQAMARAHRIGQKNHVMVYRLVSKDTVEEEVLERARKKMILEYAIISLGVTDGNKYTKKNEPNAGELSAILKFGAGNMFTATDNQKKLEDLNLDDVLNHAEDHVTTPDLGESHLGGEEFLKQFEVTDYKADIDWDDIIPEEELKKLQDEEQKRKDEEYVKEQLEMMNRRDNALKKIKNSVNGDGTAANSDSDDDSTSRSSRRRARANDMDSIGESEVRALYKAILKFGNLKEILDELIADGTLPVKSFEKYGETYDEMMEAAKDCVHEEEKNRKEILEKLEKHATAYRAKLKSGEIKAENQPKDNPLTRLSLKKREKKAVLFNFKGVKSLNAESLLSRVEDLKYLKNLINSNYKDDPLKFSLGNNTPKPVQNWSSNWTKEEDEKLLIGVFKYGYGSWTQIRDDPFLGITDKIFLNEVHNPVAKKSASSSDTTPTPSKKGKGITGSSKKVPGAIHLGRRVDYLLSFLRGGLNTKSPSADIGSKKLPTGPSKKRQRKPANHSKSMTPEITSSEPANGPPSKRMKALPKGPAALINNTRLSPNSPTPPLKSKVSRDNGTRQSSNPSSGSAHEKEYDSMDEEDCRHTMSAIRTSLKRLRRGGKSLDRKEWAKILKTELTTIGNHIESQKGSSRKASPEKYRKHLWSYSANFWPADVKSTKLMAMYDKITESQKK

Chain of Sialic acid-binding Ig-like lectin 9 (Homo sapiens) (Q9Y336 whole entry): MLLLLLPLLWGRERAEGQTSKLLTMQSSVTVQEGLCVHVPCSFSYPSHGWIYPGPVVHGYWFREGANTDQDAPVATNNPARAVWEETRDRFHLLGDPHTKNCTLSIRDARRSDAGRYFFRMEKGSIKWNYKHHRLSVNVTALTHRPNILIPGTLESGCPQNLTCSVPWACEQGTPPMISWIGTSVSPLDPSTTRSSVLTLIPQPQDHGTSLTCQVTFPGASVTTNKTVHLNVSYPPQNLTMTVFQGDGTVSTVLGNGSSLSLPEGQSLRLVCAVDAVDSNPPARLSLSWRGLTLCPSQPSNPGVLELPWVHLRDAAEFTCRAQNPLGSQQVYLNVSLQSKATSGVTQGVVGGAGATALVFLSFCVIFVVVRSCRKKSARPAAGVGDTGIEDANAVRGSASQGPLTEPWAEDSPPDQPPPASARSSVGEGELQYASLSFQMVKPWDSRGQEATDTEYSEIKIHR
Chain of Protein translocase subunit SecA (Escherichia coli (strain K12)) (P10408 whole entry): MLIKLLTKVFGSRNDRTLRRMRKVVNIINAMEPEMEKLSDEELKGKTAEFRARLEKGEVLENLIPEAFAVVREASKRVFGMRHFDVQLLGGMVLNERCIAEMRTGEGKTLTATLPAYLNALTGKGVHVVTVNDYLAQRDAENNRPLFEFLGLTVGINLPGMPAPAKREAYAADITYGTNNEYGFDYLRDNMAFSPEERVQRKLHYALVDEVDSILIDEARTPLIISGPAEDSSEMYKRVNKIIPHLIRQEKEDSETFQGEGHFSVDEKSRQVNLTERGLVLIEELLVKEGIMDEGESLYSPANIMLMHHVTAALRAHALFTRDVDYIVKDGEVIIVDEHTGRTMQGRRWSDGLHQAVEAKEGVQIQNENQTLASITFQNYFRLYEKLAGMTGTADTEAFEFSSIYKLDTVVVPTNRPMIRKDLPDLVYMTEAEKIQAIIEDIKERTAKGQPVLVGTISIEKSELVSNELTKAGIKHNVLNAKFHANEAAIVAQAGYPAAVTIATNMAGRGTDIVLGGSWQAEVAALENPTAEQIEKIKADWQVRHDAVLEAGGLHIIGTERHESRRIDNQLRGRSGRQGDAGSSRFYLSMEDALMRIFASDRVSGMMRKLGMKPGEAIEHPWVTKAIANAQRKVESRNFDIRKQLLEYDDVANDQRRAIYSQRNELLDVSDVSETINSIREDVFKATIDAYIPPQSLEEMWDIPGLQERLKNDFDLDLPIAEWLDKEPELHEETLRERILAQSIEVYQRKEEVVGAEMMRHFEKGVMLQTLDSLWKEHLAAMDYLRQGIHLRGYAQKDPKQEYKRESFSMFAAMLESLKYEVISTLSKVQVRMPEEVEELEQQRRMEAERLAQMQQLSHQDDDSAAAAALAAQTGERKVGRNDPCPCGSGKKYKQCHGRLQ

As for `CCN(CC)c1ccc(-c2nc(-c3cccc(OC)c3OC)no2)cn1`, the Percent Effect was -3.58% in [1]; 8% in assay [2]; -0.0158% in assay [3]; 12.2% in [4]; 6.52% in [5]; 17.2% in assay [6]. Further, the Percent Effect in [7] was 0.349%; in assay [8], 10.7%; in assay [9], 1.64%; in assay [10], -8.64%; in [11], -2.98%.
Take `Cc1cccc(CN2CCC3(CCCN(C(=O)c4ccsc4)C3)C2=O)n1` (stereo not drawn): the Percent Effect was -2.33% in assay [1]; 0% in assay [2]; 10.5% in assay [3]; -2.49% in assay [4]; 0.0986% in assay [5]; -0.645% in assay [6]. Further, the Percent Effect is 3.48% in assay [7]; -3.21% in assay [8]; 3.17% in assay [9]; 3.85% in [10]; 87.7% in [11].
`Cc1cccc(CN2CCc3ncnc(N4CCOCC4)c3CC2)n1`: the Percent Effect in assay [1] is -4.12%; in assay [2], -5.48%; in [3], 1.75%; in assay [4], -1.38%; in [5] it was -1.39%; in assay [6] it was 3.59%. The Percent Effect in assay [7] is 4.2%; in assay [8], 20.4%; in assay [9] it was -1.04%; in assay [10], 1.24%; in assay [11], -0.552%.
On to `Cc1cc(C)n(CC2CCCN2C(=O)CCCc2ccccn2)n1` (stereo not drawn), for which the Percent Effect in assay [1] is -6.25%; in assay [2], 2.63%; in [3] it was 5.48%; in assay [4] it was 0.753%; in assay [5] it was -3.76%; in assay [6] it was 2.68%. The Percent Effect is 10.9% in assay [7]; 16.9% in [8]; 1.47% in [9]; 4.88% in assay [10]; -3.06% in assay [11].
Take `CC(C)Cc1noc(CN2CCN(CCOc3ccc(Cl)cc3)CC2)n1`: the Percent Effect in assay [1] is -5.56%; in [2] it was 21.1%; in assay [3] it was -0.366%; in assay [4], 9.07%; in assay [5], 5.08%; in [6], -3.83%. The Percent Effect in [7] is 14.7%; in assay [8] it was 32.7%; in [9] it was 5.39%; in [10], 19.5%; in [11], -8.42%.
For `Cc1cccc(CN2CC3(CCNCC3)OCC2=O)n1`, the Percent Effect in [1] is -6.42%; in assay [2] it was 2.7%; in assay [3] it was 2.52%; in [4], -3.05%; in assay [5], 1.37%; in assay [6], -0.833%. In addition, the Percent Effect in [7] was 2.11%; in assay [8], 2.26%; in assay [9], 4.95%; in assay [10], 11%; in [11], -6.46%.
Take `CC(=O)Nc1nc(CN2CCCCC2Cn2cccn2)cs1` (stereo not drawn): the Percent Effect in assay [1] is -4.14%; in assay [2], 5.26%; in assay [3] it was 3.07%; in assay [4], -1.3%; in assay [5], -0.0974%; in assay [6], -1.18%. In addition, the Percent Effect in assay [7] is 10.8%; in assay [8] it was 20.7%; in [9], 9.57%; in assay [10] it was 15.6%; in assay [11] it was -6.41%.
Regarding `COc1cccc(C(=O)N2CCCC(C(=O)CCc3ccccc3)C2)c1` (stereo not drawn), the Percent Effect was -1.46% in assay [1]; 11% in assay [2]; 17.6% in [3]; 10.9% in assay [4]; 1.96% in assay [5]; 4.54% in assay [6]. The Percent Effect was 20.1% in assay [7]; 23.4% in assay [8]; 1.07% in assay [9]; 7.5% in [10]; -8.9% in assay [11].
